Compounds without any hit were thinned out: in the full panel of roughly 83,000, 20% have a hit.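 Activity criterion: percent growth below 10, measured after cells in 96-well plates were exposed to a single compound concentration for 48 hours.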 Unmarked numbers belong to inactive results. Calls of active or inactive are those of the source.
These compounds were tested on NCI/ADR-RES ovarian (assay: NCI-60 one-dose screen, 48 h (100 = growth as untreated, 0 = no growth, -100 = all killed)). Conditions: 10 µM unless noted.

SMILES	growth
CC1OC(O[C@@H]2[C@H](O)C(CO)OC(O[C@H]3COC(O[C@H]4CC[C@]5(C)[C@H]6CC[C@]78OC[C@@]9(CC[C@](C)(C=O)C[C@H]97)C(=O)C[C@@]8(C)[C@]6(C)CC[C@H]5C4(C)C)[C@@H](O)[C@@H]3O)[C@H]2OC2OC[C@@H](O)[C@@H](O)[C@@H]2O)[C@@H](O)[C@@H](O)[C@H]1O (stereo partly specified)	95.2%
CC(=O)NC(C)(C)C(=O)N1CCC[C@H]1C(=O)NC(C)(C)C(=O)N[C@@H](C)C(=O)NC(C)(C)C(=O)NC(C)(C)C(=O)N[C@@H](CCC(N)=O)C(=O)NC(C)(C)C(=O)N[C@H](C(=O)NC(C)(C)C(=O)NCC(=O)N[C@@H](CC(C)C)C(=O)NC(C)(C)C(=O)N1CCC[C@H]1C(=O)N[C@H](C(=O)NC(C)(C)C(=O)NC(C)(C)C(=O)N[C@@H](CCC(N)=O)C(=O)N[C@@H](CCC(N)=O)C(=O)N[C@H](CO)Cc1ccccc1)C(C)C)C(C)C	101% [4.25 µM]
CC1(C)CC[C@]2(C(=O)O)CC[C@]3(C)C(=CCC4[C@@]5(C)C[C@@H](O)[C@@H]6OC(c7cccc([N+](=O)[O-])c7)OC[C@@]6(C)C5CC[C@]43C)C2C1 (stereo partly specified)	39.7%
Oc1ccccc1-c1nnc(SCc2ccc(O)c3ncccc23)n1-c1ccccc1	6.23% (active)
O=c1c2c(O)cccc2oc2c3c(cc(O)c12)O[C@H]1OC=C[C@@H]31	87.9%
O=C(CN1C(=O)S/C(=C\c2ccccc2)C1=O)Nc1ccc(C(=O)/C=C/c2cc3ccccc3nc2Cl)cc1	88.8%

Source: PubChem BioAssay (NCI)
